Screens: PubChem BioAssay, several laboratories
CSC inhib = blocks cancer stem cells | cancer stem cell-like cells viability, luminescence | inhibition, % at 7.5 µM | 300,000 tested, 1.1% active | AID 2717; in the data active means inhibition above about 75%; tested in HMLE shEcad cells
Mdm2 MdmX PPI = inhibitors of human Mdm2/MdmX interaction. SaOS-2 split-luciferase Mdm2/MdmX complementation, luminescence. 330,000 tested, 3% active. inhibition, % at 8 µM. AID 485346;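 active means inhibition of at least 50% at 8 µM in the primary screen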
Target sequence (O15151 whole entry, looked up): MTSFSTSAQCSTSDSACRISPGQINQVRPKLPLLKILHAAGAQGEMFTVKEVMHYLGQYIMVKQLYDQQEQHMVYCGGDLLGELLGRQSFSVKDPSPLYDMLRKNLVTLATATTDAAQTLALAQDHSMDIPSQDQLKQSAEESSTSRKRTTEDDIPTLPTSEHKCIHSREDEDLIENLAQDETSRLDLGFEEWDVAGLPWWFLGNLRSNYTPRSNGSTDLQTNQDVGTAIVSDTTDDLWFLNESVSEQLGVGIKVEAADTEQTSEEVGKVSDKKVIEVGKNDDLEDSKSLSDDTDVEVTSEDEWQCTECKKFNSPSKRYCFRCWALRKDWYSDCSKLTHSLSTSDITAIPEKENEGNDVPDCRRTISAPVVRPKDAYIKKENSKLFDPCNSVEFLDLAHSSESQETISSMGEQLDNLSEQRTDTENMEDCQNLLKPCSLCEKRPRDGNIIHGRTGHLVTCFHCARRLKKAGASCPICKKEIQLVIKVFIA
Target sequence (Q00987 whole entry, looked up): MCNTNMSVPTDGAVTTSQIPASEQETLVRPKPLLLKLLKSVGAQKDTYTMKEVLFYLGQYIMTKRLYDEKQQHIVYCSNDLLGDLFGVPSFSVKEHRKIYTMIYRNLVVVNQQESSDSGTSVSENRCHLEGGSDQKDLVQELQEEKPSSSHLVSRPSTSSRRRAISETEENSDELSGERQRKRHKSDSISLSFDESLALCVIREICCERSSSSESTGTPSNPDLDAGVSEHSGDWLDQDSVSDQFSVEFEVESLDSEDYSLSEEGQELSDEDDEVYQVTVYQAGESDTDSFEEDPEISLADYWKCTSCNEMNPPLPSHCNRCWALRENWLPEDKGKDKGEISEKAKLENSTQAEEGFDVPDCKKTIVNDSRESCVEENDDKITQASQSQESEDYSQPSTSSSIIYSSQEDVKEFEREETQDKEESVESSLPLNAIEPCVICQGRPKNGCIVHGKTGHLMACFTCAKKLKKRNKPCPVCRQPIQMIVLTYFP
SKKanGAS inh = SKKanGAS growth inhibition; S. pyogenes SKKanGAS, kanamycin growth, BacTiter-Glo, 6 h; inhibition, % at 7.5 µM; 300,000 tested, 1.3% active;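 active means mean replicate score, as percent of positive control median, at least 50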;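 further: strain carries kanamycin resistance gene driven by streptokinase promoter and grows in 40 µg/ml kanamycin; loss of luminescence reflects streptokinase promoter inhibition or plain growth inhibition; 0% = median of DMSO wells and 100% = positive control at its reference dose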
Beta apoptosis = blocks beta cell apoptosis; 300,000 tested, 0.8% active; AID 435005; protection from apoptosis, % (concentration not given with the values); INS-1E cytokine-induced death, ATP luminescence, 48 h; percent of positive-control rescue, neutral wells zero;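 active means Every replicate reaches about 75%, or at least half do and their mean reaches it too, limit read from the data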;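 further: 0% = cytokine-treated negative control wells and 100% = positive control rescue; higher means more ATP so stronger rescue from cytokine killing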
MPTP inh = blocks calcium-induced mitochondrial swelling | inhibition, % at 10 µM | isolated mouse mitochondria, Ca2+ swelling absorbance, 30 min | 360,000 tested, 1.4% active;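 active means inhibition of 50% or more, scaled per plate between neutral and stimulator controls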;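 further: 0% = DMSO wells given calcium and 100% = 1 mM EGTA wells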
NR3A LBD binder = modulators (binders) of human NR3A ligand-binding domain; NR3A LBD differential scanning fluorimetry, Tm shift; 0% = protein alone, 100% = glycine-bound protein; Tm shift relative to glycine control, % at 25 µM; 340,000 tested, 2.5% active; AID 1259313;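 active means melting temperature shift of at least 10% of the positive control shift, at one fixed dose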
Starred values were filed as active, the others as inactive. Hits are enriched below; roughly 6.9% of the tested compounds scored in any of these assays.

For Cc1noc(COc2ccccc2OCC(N)=O)n1 the results were CSC inhib -21.2, Mdm2 MdmX PPI -1.2, SKKanGAS inh -3.1, MPTP inh 0.8 and NR3A LBD binder 0.9.
C=CC[n+]1c(-c2ccc(C)cc2)csc1Nc1c(C)n(C)n(-c2ccccc2)c1=O was read as CSC inhib 5.3, Mdm2 MdmX PPI 17.1, SKKanGAS inh 16.4, MPTP inh 0.6 and NR3A LBD binder -3.2.
`CCOC(=O)c1ccc(NCC(O)COc2ccccc2)cc1` (centres undefined) gave CSC inhib 2.2, Mdm2 MdmX PPI 10.1, SKKanGAS inh -10.4, Beta apoptosis -5.3, MPTP inh 0.1 and NR3A LBD binder -2.5.
Screening O=C(N/N=C/c1ccccc1O)NC12CC3CC(CC(C3)C1)C2 returned CSC inhib 36.7, Mdm2 MdmX PPI -19.0, SKKanGAS inh 83.8*, Beta apoptosis 6.9 and MPTP inh -0.4.
Screening COc1ccccc1N1CCN(C(=O)c2cc3c(s2)-c2ccccc2OC3)CC1 returned CSC inhib 39.3, Mdm2 MdmX PPI 36.0, SKKanGAS inh 8.3, Beta apoptosis 1.8, MPTP inh -0.3 and NR3A LBD binder -1.2.
For Cn1cnc2c1c(=O)[nH]c(=O)n2Cc1ccccc1 the results were CSC inhib -20.2, Mdm2 MdmX PPI 14.4, SKKanGAS inh -0.5, Beta apoptosis -3.2, MPTP inh 0.8 and NR3A LBD binder 10.3*.
`CN(C)Cc1nc2ccccc2c(=O)n1Cc1nc(-c2cc3ccccc3o2)cs1` gave CSC inhib 34.3, Mdm2 MdmX PPI -7.3, SKKanGAS inh 74.0*, Beta apoptosis 2.8, MPTP inh 0.9 and NR3A LBD binder -0.3.
For Cc1ncc(C(O)c2ccccc2)n1Cc1ccccc1 (centres undefined) the results were MPTP inh -0.5.
For O=C(Nc1nnc(-c2ccco2)o1)c1ccc(Br)s1 the results were MPTP inh 1.8.
For COc1ccc(CN(C)S(=O)(=O)c2ccc3c(c2)OCCO3)cc1 the results were CSC inhib -5.3, Mdm2 MdmX PPI 5.1, SKKanGAS inh 50.9*, MPTP inh -0.1 and NR3A LBD binder 0.1.
`Cc1ccc(-c2cc(C(=O)N/N=C/c3ccc(F)cc3)n[nH]2)o1` gave CSC inhib 21.3, Mdm2 MdmX PPI 18.3, SKKanGAS inh 7.8, Beta apoptosis 4.1, MPTP inh -0.6 and NR3A LBD binder 31.1*.
Screening CC(C)(C)c1cc(CSC(=S)NC2CCS(=O)(=O)C2)c(Br)c(C(C)(C)C)c1 (centres undefined) returned CSC inhib 97.4*, Mdm2 MdmX PPI 17.8, SKKanGAS inh 95.9*, Beta apoptosis -39.7, MPTP inh 29.0 and NR3A LBD binder 0.1.
For CNC(=O)CSc1ncnc2c1cnn2-c1ccccc1 the results were CSC inhib -2.5, Mdm2 MdmX PPI -59.2, SKKanGAS inh 0.4, Beta apoptosis 3.2, MPTP inh -2.2 and NR3A LBD binder -1.2.
For CCc1ccc(OCc2n[nH]c(=S)n2Cc2ccccc2)cc1 the results were CSC inhib 2.5, Mdm2 MdmX PPI -38.7, SKKanGAS inh 1.8, Beta apoptosis 5.6, MPTP inh 7.7 and NR3A LBD binder 1.8.
CC1(C)CC(CC(=O)NC(=S)Nc2ccc([N+](=O)[O-])cc2)C(=O)O1 (centres undefined) was read as CSC inhib 32.0, Mdm2 MdmX PPI -5.2, SKKanGAS inh 18.3, Beta apoptosis -8.4, MPTP inh 1.9 and NR3A LBD binder 10.2*.
`O=C(NCc1cccc(F)c1)c1ccc(N2C(=O)Cn3c(cc4sccc43)C2=O)cc1` gave CSC inhib -5.3, Mdm2 MdmX PPI 13.9, SKKanGAS inh -2.9, Beta apoptosis -7.3, MPTP inh -1.9 and NR3A LBD binder 17.2*.
For CC(=O)Nc1ccc(NC(=O)CSc2ncc(C(=O)Nc3ccccc3)c(=O)n2C)cc1 the results were CSC inhib inconclusive, Mdm2 MdmX PPI 2.9, SKKanGAS inh -4.1, Beta apoptosis -12.1, MPTP inh -0.7 and NR3A LBD binder -1.2.
`O=[N+]([O-])c1ccc(N/N=C/c2cccc(O)c2O)cc1` gave CSC inhib 95.6*, Mdm2 MdmX PPI -23.9, SKKanGAS inh -3.5, Beta apoptosis 25.0, MPTP inh 6.7 and NR3A LBD binder 34.7*.
Cc1cccc(C)c1NC(=O)C1c2ccccc2OCC(=O)N1CCCN1CCOCC1 (centres undefined) was read as MPTP inh 2.2.
`C[C@H](NC(=O)c1ccccc1)C(=O)N1CCN(Cc2ccc3c(c2)OCO3)CC1` gave CSC inhib 4.6, Mdm2 MdmX PPI 5.8, Beta apoptosis -1.4, MPTP inh 0.0 and NR3A LBD binder 1.9.
For CCOC(=O)N1CCN(c2ccc(F)cc2[N+](=O)[O-])CC1 the results were CSC inhib -3.1, Mdm2 MdmX PPI -13.7, SKKanGAS inh -0.7, Beta apoptosis -2.1, MPTP inh -0.2 and NR3A LBD binder 22.9*.
For CC(C)c1nnc(NC(=O)c2cccc(NC(=O)C(F)(F)F)c2)s1 the results were CSC inhib 0.3, Mdm2 MdmX PPI -48.8, SKKanGAS inh 4.1, Beta apoptosis -2.1, MPTP inh -1.0 and NR3A LBD binder 9.1.
Screening Cc1ccc(NC(=O)Cn2nnc(C(=O)NCc3cccs3)c2N)cc1Cl returned CSC inhib 2.1, Mdm2 MdmX PPI -3.0, SKKanGAS inh -0.5, Beta apoptosis 6.1, MPTP inh 0.9 and NR3A LBD binder 16.3*.
Screening O=C(Nc1ccc(S(=O)(=O)N2CCOCC2)cc1)c1ccc(Cl)c([N+](=O)[O-])c1 returned MPTP inh 1.5 and NR3A LBD binder 34.7*.
Cc1ccc(NC(=O)c2cccc(Oc3ccc([N+](=O)[O-])cc3)c2)c(C(=O)O)c1 was read as CSC inhib 40.2, Mdm2 MdmX PPI 15.7, SKKanGAS inh 28.3, Beta apoptosis -3.6, MPTP inh 5.8 and NR3A LBD binder 2.7.
Screening Cc1sc(N/N=C/c2cccnc2)nc1-c1ccc(Cl)cc1 returned CSC inhib 12.3, Mdm2 MdmX PPI 21.5, SKKanGAS inh 17.1, Beta apoptosis 2.8, MPTP inh 5.8 and NR3A LBD binder -5.8.
O=C(CCCc1nc2ccccc2s1)Nc1nccs1 was read as CSC inhib 0.7, Mdm2 MdmX PPI -8.2, SKKanGAS inh 13.8, MPTP inh 0.0 and NR3A LBD binder 0.3.
Screening O=C(Nc1ccc(S(=O)(=O)N2CCCCC2)cc1)c1ccc(CN2CCc3ccccc3C2)cc1 returned CSC inhib 40.7, Mdm2 MdmX PPI 24.6, SKKanGAS inh 8.7, Beta apoptosis 106.7*, MPTP inh 2.9 and NR3A LBD binder -2.0.
